Shown are actives, neighbours in structure and some others; about 2.1% of the full set was active somewhere.
AF4-AF9 inh: MLL-AF4/AF9 protein interaction inhibition. P42568. AlphaScreen, biotin-AF4 peptide binding to FLAG-AF9. inhibition, % at 10 µM. 350,000 tested, 0.47% active. AID 651704;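 active = every replicate reaching a set inhibition limit, whatever the replicate mean, cut at about 25% in these data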
Target sequence (P42568 whole entry, looked up): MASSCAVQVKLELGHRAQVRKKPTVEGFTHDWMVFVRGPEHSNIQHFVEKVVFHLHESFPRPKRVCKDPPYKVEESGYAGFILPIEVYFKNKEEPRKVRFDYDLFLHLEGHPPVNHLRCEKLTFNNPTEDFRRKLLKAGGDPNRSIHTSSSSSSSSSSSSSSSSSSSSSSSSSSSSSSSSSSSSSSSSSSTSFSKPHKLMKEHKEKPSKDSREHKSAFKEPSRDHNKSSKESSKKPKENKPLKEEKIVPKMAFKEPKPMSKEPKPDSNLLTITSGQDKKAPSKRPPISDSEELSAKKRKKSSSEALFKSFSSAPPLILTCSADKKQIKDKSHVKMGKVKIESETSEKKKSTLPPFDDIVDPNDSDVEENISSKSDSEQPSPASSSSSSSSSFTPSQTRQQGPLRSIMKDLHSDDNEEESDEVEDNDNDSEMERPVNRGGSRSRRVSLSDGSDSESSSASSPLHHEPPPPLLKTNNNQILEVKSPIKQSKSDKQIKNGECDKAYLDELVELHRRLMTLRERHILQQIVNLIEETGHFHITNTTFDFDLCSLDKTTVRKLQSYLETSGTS
NSD2 HMT inh: NSD2 (human) methyltransferase inhibition; NSD2 peptide methylation, AlphaScreen, 120 min; inhibition, % at 12.5 µM; 310,000 tested, 0.54% active; AID 743445; in the data active = inhibition above about 50%
HIV Env fusion: inhibitors of HIV Env-mediated cell fusion. 360,000 tested, 1.1% active. HeLa-JRFL Env/CEM21 cell fusion, luciferase. inhibition, % at 12.3 µM;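 active = mean replicate inhibition score of at least 50 and every replicate individually at or above 50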
INS-1E GSIS act: primary screen for activators of insulin secretion dependent on glucose, INS-1E cells, GLuc reporter luminescence; INS-1E GLuc reporter insulin secretion, 2-3 h; activation, % at 16.6 µM; 370,000 tested, 0.61% active;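 active = lowest replicate activation of at least 40%, so every replicate reaches that level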
PGC1a acetyl inh: lowers PGC1a acetylation signal in U2OS cells | AlphaScreen anti-acetyl-lysine; with virally co-expressed GCN5 acetyltransferase | inhibition, % at 15.6 µM | 350,000 tested, 0.17% active | AID 651687;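 active = every replicate shows inhibition of at least 40%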
A number is an active result; 0 = inactive; ? = inconclusive; - = not tested or not shown; [ ] = remark or other dose.

SMILES	AF4-AF9 inh	NSD2 HMT inh	HIV Env fusion	INS-1E GSIS act	PGC1a acetyl inh
CC(NC(=O)COC(=O)c1ccc2c(=O)n3c(nc2c1)CCCCC3)c1ccccc1 (stereo not given)	0	0	-	0	0
S=C(NCCSCc1ccc(Cl)cc1)Nc1ccccc1	-	0	0	0	0
CC1(C)Cc2nc(-c3ccccc3)nc(SCC(=O)N3CCOCC3)c2CO1	0	0	0	0	0
Cc1ccc[n+](CC(=O)Nc2cc(C(F)(F)F)ccc2Cl)c1	-	0	-	0	0
N#C[C@@H]1[C@@H](c2ccc(C#CC3CC3)cc2)[C@@H](CO)N1C(=O)Cc1ccccn1	0	-	-	0	0
C(=N\N1CCN(Cc2ccccc2)CC1)/c1ccccc1	0	0	0	0	0
Cc1cccc(N(C(=O)Cc2cccs2)C(C(=O)NC2CCCC2)c2ccncc2)c1 (stereo not given)	0	0	0	0	0
Cc1ccc(OCC(=O)c2cc(C)n(-c3ccccc3)c2C)c([N+](=O)[O-])n1	-	0	67	0	-
O=C1c2ccccc2C(=O)c2cc(N3CCCCC3)ccc21	0	0	0	0	0
Oc1c(C(Nc2cccc(C(F)(F)F)c2)c2cccnc2)ccc2cccnc12 (stereo not given)	-	0	0	0	-
Cc1c(NC(=O)CCCN2C(=O)c3cccc4cccc(c34)C2=O)c(=O)n(-c2ccccc2)n1C	0	0	0	0	-
Cc1ccccc1CS(=O)(=O)c1nnc([C@H](Cc2ccccc2)NC(=O)OC(C)(C)C)o1	0	0	-	45	55
O=S(=O)(NCC1CCCO1)c1ccc(-c2ccc(S(=O)(=O)NCC3CCCO3)cc2)cc1 (stereo not given)	0	0	?	0	0
CC(C)(C)OC(=O)N[C@@H](Cc1ccccc1)c1nnc(SCC(=O)O)o1	-	0	0	0	0
Cc1ccc(CN2CCNC(=O)C2CC(=O)NCc2cc(C)n(C)n2)cc1 (stereo not given)	0	0	0	0	0
C=CCN1C(=S)CC(c2ccccc2)=Nc2ccccc21	0	0	91.6	0	-
CN(C)CCCNC(=O)C[C@H]1C[C@H](C(=O)N2CCCCC2)[C@@]2(CCc3ccccc3)c3[nH]c4cc(-c5ccco5)ccc4c3CCN2C1=O	52.9	-	-	0	-
CCc1nc(N2CCCCC2C)c2oc3ccccc3c2n1 (stereo not given)	-	0	75	0	0
CCN(CC)c1ccc(/C=N/N2CCN(Cc3ccccc3)CC2)cc1	37	0	0	0	-
COc1ccccc1C(=O)NC(=S)Nc1ccc2[nH]c(=O)[nH]c2c1	0	0	0	44.5	0
CC(C)C[C@@]12C(=O)N(c3cccc(Br)c3)C(=O)N1[C@H](c1ccc(Cl)cc1)[C@@H]1C(=O)N(C3CCCCC3)C(=O)[C@@H]12	0	-	70	0	-
CC[C@]1(C(=O)OC)[C@H]2C(=O)N(Cc3ccccc3)C(=O)[C@H]2[C@H]2CN=C(SCc3ccc(C)cc3)N21	0	-	69.4	0	0
Cc1ccc(NC(=O)C2(C)CCN2C(=O)Cc2ccc(-c3ccccc3)cc2)cc1 (stereo not given)	0	0	0	-	-
COc1ccccc1CNC(=O)COC(=O)CSc1ccc(C)c(C)c1	0	0	68	0	0
C[C@@H]1CCCCO[C@@H](CN(C)Cc2ccc(C(F)(F)F)cc2)[C@@H](C)CN([C@@H](C)CO)C(=O)c2cc(N(C)C)ccc2O1	0	-	0	0	0
SMILES	AF4-AF9 inh	NSD2 HMT inh	HIV Env fusion	INS-1E GSIS act	PGC1a acetyl inh
Cc1[nH]c2ccccc2c1N=Nc1c(C)n(C)n(-c2ccccc2)c1=O	0	0	0	0	-
CCn1c2ccccc2c2cc(/C=C(/C#N)C(N)=S)ccc21	0	0	57	0	-
CCn1c2ccccc2c2cc(N)ccc21	-	0	-	-	0
CCOC(=O)N(O)c1ccc(C=Cc2ccccc2)cc1	0	-	0	0	49
Cc1cccc(N2C(=O)N3[C@H](c4ccc(F)cc4)[C@@H]4C(=O)N(C5CCCCC5)C(=O)[C@@H]4[C@]3(Cc3ccc(Cl)cc3)C2=O)c1	0	-	91	0	0
COc1ccc(NC(=O)CSc2nc3ccsc3c(=O)n2CCC(=O)O)cc1	0	0	60.1	0	0
COc1ccc(CN2CC(=O)N3[C@H]4c5ccc(OC)cc5OC[C@@H]4[C@H](c4ccccc4)[C@]3(C)C2=O)cc1	0	-	0	0	-
COC(=O)c1cc2ccccc2c([N+](=O)[O-])c1O	0	0	0	55	0
COc1ccc(NC(=O)Cn2cnc3c(cnn3-c3ccc(C)c(C)c3)c2=O)c(OC)c1	-	0	-	97	-
Cc1ccc(F)cc1-c1nc(NC(C)C)nc2cc(-c3ccccc3)sc12	0	0	0	66	-
O=C(O)c1ccc(N/N=C/c2ccc3c(c2)OCO3)cc1	0	0	70	0	0
O=C(Nc1nc(-c2cccs2)cs1)c1cccc(S(=O)(=O)N2CCCCC2)c1	-	0	69	-	-
CCCCOC(=O)c1nc(Cl)c(Cl)c(N)c1Cl	0	0	0	0	0
O=C(C[C@H]1CC[C@H]2[C@@H](COC[C@@H](O)CN2C(=O)Nc2cc(Cl)cc(Cl)c2)O1)N1CCOCC1	-	-	0	0	0
C[C@@H]1CCCCO[C@H](CN(C)C(=O)c2ccccc2)[C@H](C)CN([C@H](C)CO)C(=O)c2cc(NC(=O)c3ccncc3)ccc2O1	0	-	0	0	0
CCOCCCNC(=O)Cn1nc(-c2ccccc2)ccc1=O	50.8	-	0	0	0
CCOc1ccc(S(=O)(=O)N/N=C2/CCCC(=O)C2)cc1	-	0	0	0	-
O=C(NC1CCCCC1)c1ccc(S(=O)(=O)c2ccccc2Cl)c([N+](=O)[O-])c1	-	0	-	-	-
CC(C)(C)OC(=O)N[C@@H](Cc1ccccc1)c1nnc(S(=O)(=O)Cc2ccccc2)o1	-	-	0	169	-
O=C1c2ccccc2C(=O)c2c1cccc2N(CCO)CCO	28	0	0	0	0
COc1ccc(NC(=O)N2CCCCN3[C@H](CO)[C@@H](c4ccc(-c5ccccc5C)cc4)[C@@H]3C2)cc1	0	-	-	0	0
CCOC(=O)c1[nH]c2ccc(OC)cc2c1NC(=O)c1ccc2c(c1)OCO2	-	-	0	-	0
Cc1ccc(S(=O)(=O)N(C)C[C@@H]2Oc3ccc(NS(=O)(=O)c4c(C)noc4C)cc3CC(=O)N([C@H](C)CO)C[C@@H]2C)cc1	0	-	62[16.7 µM]	0	0
CCOC(=O)[C@@H]1[C@H]2COc3ccccc3[C@@H]2N2C(=O)N(c3cccc(Cl)c3)C(=O)[C@@]12C	0	-	55.1	0	-
Cc1cccc(C(=O)OCC(=O)Nc2c(C)n(C)n(-c3ccccc3)c2=O)c1O	0	0	0	0	0
CC(C)C[C@@]12C(=O)N(c3cccc(Cl)c3)C(=O)N1[C@H](c1ccc(Cl)cc1)[C@@H]1C(=O)N(C3CCCCC3)C(=O)[C@@H]12	0	-	67	0	-
CCc1nnc(NC(=O)c2n[nH]c(=O)c3ccccc23)s1	0	0	0	0	0
CCOc1ccc(OCc2cccc(C(=O)N3CCOCC3)c2)cc1	-	-	84	-	0
CCCCC[C@@H](C)N1C[C@H](COCc2ccccc2)Oc2cc(N3CC[C@@H](O)C3)ccc2S1(=O)=O	0	-	-	0	-
O=C1/C(=C/c2cccs2)NC(=S)N1C1CC1	0	0	0	47	0
